Drawing on PubChem BioAssay (NCATS), this text covers outcome, Potency and activation for 17 compounds.

Values joined by “and” are separate entries in the source; they are usually repeats but may differ in a detail not shown here. Identical values can stand only once. Inconclusive results are not listed. The source holds several records for some structures; these can differ, active in one and inactive in another. Active and inactive are the calls of the source. Unless noted, the call rests on the fitted dose curve; in most records, active means well fitted curve in the direction sought with a large enough effect; inconclusive means small, poorly fitted or top-dose-only effect, or another doubt; inactive means no such curve, though single readings can be large; an effect the other way counts as inactive or inconclusive.

The target in test [1] is Guanine nucleotide-binding protein G(i) subunit alpha-1 (Homo sapiens) (UniProt P63096). The test can be described thus: qHTS Assay for Inhibitors of RGS12 GoLoco Motif Activity (Green Fluorophore) (AID 879).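 Further: 0% = labeled peptide with Gαi1 and full inhibition = labeled peptide alone without protein; negative values mean loss of peptide binding seen as reduced polarization.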 The method, boiled down: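 Fluorescence polarization assay: 50 nM Gαi1 with 10 nM FITC-labeled RGS12 GoLoco peptide in 10 mM Tris pH 7.5, 150 mM NaCl, 0.1 mM GDP, 0.05% NP40, 10 min at room temperature with compound.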

The target in test [2] is Cytochrome P450 3A4 (Homo sapiens) (UniProt P08684). The test can be described thus: qHTS Assay for Activators of Cytochrome P450 3A4 (AID 885). Further: nearly all actives have a fitted effect of over 65% in size. Further: potency means the concentration at half of the fitted maximal effect. In a few lines:
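Human CYP3A4 (20 nM) with Luciferin-PPXE at 25 uM (its KM) in 200 mM KPO4; 10 min compound preincubation, then NADPH regeneration and 60 min reaction at RT. Luciferin read by luminescence; normalized to 57 uM ketoconazole full inhibition.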

Test [3] concerns the target Muscarinic acetylcholine receptor M1 (Rattus norvegicus) (UniProt P08482). The test can be described thus: qHTS Assay for Antagonists of Acetylcholine Muscarinic M1 Receptor: Kinetic Measurement of Intracellular Calcium Response (AID 943). Further: nearly all actives have a fitted effect of over 75% in size. Further: potency means the concentration at half of the fitted maximal effect. The method, boiled down: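 Rat M1-CHO cells, 2000/well, overnight → Fluo-4 no-wash dye with probenecid, 1 h 37C → compound 10 min, room temp → basal read 6 s → carbachol EC80 (100 nM) → 4 min kinetic read; peak/basal.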
(qHTS replaces the single test concentration by a dilution series.)

Test [4] shares this target. The test can be described thus: qHTS Assay for Antagonists of Acetylcholine Muscarinic M1 Receptor: Measurement of IP-One Response (AID 944). Further: nearly all actives have a fitted effect of over 75% in size. Further: potency means the concentration at half of the fitted maximal effect. In a few lines: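 M1-CHO (rat), 2000 cells/well, overnight recovery; cpd 10 min; carbachol EC80 (200 nM), 30 min, HEPES buffer + 50 mM LiCl pH 7.4; IP-One HTRF, Ex 337, Em 620/665 nm.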
The target of test [5] is Cytochrome P450 2C19 (Homo sapiens) (UniProt P33261). The test can be described thus: qHTS Assay for Inhibitors and Substrates of Cytochrome P450 2C19 (AID 899). Further: nearly all actives have a fitted effect of over 60% in size. Further: potency means the concentration at half of the fitted maximal effect. In a few lines: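 Human CYP2C19 (5nM) with Luciferin-H EGE at 10uM (its KM) in 50mM KPO4 was preincubated with compound for 10 min at 37C. NADPH regeneration started a 60 min 37C reaction. Luciferin was read by luminescence, normalized to 57uM ketoconazole.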

A short description of test [6]: Confirmation and Secondary Assay for Modulators of Hemoglobin Beta Chain Splicing at IVS2 654 locus (AID 910).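 Further: per-well total GFP intensity by laser scanning cytometry after 2-day treatment; % of control where 0% means no effect.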 The method, boiled down: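 HeLa cells stably carrying EGFP interrupted by mutant beta-globin IVS2-654 intron (CMV-driven) were treated with compound for 2 days at 37C; corrected splicing was scored as total peak GFP intensity per well (488 nm excitation, 500-520 nm emission).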

The nature of test [7]: qHTS Assay for Identification of Small Molecule Agonists for Thrombopoietin (TPO) Signaling Pathway (AID 917). Further: potency means the concentration at half of the fitted maximal effect. In a few lines: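 IL-3-dependent murine pro-B Ba/F3 cells, stably transfected with human TPO receptor and GpIIb-promoter luciferase, are incubated 24 hrs at 37 C with test compound and 26 pM TPO; luciferase signal is read after 10 min at room temperature.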
Test [8] in a line: Confirmation and Secondary Assay for Modulators of Hemoglobin Beta Chain Splicing at IVS2 705 locus (AID 930).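 Further: HeLa cells stably expressing the EGFP-705 splicing reporter; GFP fluorescence per well restored by corrected splicing of the IVS2-705 intron in EGFP; series mostly up to about 46 µM; % of control where 0% means no effect.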 The method, boiled down:
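Fluorescence gain (488 nm laser, 500-520 nm PMT) reflects restored correct splicing of a mutant IVS2-705 intron inside EGFP in stably transfected HeLa cells after 2-day compound treatment.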

Test [9] is described as follows: qHTS Assay for Identification of Small Molecule Antagonists for NFkB Signaling Pathway (AID 895; active means well fitted inhibition curve with a large enough effect in the signal ratio, with a control signal flat, not every such curve was filed as active; the % refers to the signal ratio; further: potency means the concentration at half of the fitted maximal effect). In a few lines:
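NFkB-bla ME-180 cervical carcinoma cells with beta-lactamase reporter under NFkB response element; compounds added, then TNF alpha at 10 pM final (EC50), 5 h at 37 C. LiveBLAzer substrate 2 h, room temperature; emission 460/530 nm at 405 nm excitation.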

The target in test [10] is Cytochrome P450 2D6 (Homo sapiens) (UniProt P10635). The test can be described thus: qHTS Assay for Inhibitors and Substrates of Cytochrome P450 2D6 (AID 891). Further: nearly all actives have a fitted effect of over 60% in size. Further: potency means the concentration at half of the fitted maximal effect. In a few lines:
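Human CYP2D6 (5 nM) with 30 uM Luciferin-ME EGE (at Km) in 100 mM KPO4, compound preincubated 10 min, then NADPH regeneration system for 60 min at room temperature. Luciferin read by luminescence; normalized to 1.43 uM quinidine.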

Test [11] in a line: qHTS Assay for Identification of Small Molecule Antagonists for Thrombopoietin (TPO) Signaling Pathway (AID 918). Further: potency means the concentration at half of the fitted maximal effect; nearly all actives have a fitted effect of over 60% in size. To be noted: TPO-dependent cell signaling reporter, antagonist mode. In a few lines: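 Ba/F3 (murine, hTPO-R, GPIIb-luc reporter); overnight IL-3 withdrawal; cpd + TPO 26 pM final (EC50); 24 h 37 C/5% CO2; Steadylite luminescence after 10 min RT.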
Test [12] is described as follows: qHTS Assay for Identification of Small Molecule Agonists for Hypoxia Response Element Signaling Pathway (AID 914; active means well fitted activation curve with a large enough effect in the signal ratio, with a control signal flat, not every such curve was filed as active; the % refers to the signal ratio; further: % of control where 0% means no effect). To be noted: ME-180 (cervical carcinoma) HRE-bla reporter, beta-lactamase ratio, CoCl2, 17 h; stronger effect = higher value. The method, boiled down: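 A beta-lactamase reporter under hypoxia response element control in ME-180 cells served as the system. Compound titrations plus EC50 CoCl2 ran 17 h at 37 degrees Celsius; AC50 values were fitted from %Activity.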

Sequence of Guanine nucleotide-binding protein G(i) subunit alpha-1 (Homo sapiens) (P63096 whole entry, looked up): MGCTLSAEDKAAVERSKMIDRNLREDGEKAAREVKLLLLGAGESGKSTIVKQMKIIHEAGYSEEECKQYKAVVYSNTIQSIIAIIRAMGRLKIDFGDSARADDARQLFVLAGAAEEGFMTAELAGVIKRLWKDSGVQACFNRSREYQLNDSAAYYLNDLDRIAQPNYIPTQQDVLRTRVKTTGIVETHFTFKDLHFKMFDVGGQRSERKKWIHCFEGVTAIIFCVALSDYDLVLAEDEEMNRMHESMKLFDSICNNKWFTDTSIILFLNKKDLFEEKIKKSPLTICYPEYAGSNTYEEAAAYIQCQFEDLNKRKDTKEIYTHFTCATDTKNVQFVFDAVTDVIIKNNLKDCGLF
Sequence of Cytochrome P450 3A4 (Homo sapiens) (P08684 whole entry, looked up): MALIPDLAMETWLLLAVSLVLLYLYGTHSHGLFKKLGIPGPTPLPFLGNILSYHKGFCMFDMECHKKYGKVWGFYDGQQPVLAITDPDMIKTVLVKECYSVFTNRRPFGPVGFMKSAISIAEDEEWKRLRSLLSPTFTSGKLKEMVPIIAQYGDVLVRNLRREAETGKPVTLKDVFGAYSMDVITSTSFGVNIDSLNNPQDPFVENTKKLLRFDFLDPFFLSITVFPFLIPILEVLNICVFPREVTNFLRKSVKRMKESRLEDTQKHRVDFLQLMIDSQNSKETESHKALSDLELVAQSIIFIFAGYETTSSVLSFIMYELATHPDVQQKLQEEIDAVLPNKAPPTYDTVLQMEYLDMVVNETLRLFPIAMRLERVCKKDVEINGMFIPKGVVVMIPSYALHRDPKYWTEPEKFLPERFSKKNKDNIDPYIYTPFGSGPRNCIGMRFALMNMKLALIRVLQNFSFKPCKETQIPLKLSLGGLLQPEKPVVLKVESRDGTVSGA
Sequence of Cytochrome P450 2D6 (Homo sapiens) (P10635 whole entry, looked up): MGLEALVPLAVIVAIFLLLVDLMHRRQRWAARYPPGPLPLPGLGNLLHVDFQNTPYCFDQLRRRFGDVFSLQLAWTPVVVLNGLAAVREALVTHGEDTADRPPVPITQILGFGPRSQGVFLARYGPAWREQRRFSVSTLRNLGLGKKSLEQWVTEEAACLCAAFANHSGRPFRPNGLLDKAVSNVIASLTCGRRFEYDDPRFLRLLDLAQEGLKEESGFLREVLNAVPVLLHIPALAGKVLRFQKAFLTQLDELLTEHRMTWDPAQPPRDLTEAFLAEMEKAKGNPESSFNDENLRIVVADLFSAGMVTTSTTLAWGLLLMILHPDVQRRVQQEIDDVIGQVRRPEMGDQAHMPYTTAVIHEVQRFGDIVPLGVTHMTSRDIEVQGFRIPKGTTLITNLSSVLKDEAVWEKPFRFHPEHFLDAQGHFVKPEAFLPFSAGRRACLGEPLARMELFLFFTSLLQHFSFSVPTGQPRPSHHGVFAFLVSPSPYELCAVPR
Sequence of Cytochrome P450 2C19 (Homo sapiens) (P33261 whole entry, looked up): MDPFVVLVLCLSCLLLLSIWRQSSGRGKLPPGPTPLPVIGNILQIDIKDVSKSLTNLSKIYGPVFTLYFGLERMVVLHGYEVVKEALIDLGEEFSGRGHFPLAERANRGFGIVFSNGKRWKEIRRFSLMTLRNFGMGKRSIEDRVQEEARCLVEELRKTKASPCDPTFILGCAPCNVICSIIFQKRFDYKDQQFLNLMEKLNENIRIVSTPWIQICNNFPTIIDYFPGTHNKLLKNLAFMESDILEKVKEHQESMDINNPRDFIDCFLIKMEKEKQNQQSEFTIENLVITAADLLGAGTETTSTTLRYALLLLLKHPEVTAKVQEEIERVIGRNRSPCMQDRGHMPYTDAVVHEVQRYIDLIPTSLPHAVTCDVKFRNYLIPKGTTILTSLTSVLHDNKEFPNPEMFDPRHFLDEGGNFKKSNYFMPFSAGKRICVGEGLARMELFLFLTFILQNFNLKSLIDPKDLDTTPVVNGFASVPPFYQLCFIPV
Sequence of Muscarinic acetylcholine receptor M1 (Rattus norvegicus) (P08482 whole entry, looked up): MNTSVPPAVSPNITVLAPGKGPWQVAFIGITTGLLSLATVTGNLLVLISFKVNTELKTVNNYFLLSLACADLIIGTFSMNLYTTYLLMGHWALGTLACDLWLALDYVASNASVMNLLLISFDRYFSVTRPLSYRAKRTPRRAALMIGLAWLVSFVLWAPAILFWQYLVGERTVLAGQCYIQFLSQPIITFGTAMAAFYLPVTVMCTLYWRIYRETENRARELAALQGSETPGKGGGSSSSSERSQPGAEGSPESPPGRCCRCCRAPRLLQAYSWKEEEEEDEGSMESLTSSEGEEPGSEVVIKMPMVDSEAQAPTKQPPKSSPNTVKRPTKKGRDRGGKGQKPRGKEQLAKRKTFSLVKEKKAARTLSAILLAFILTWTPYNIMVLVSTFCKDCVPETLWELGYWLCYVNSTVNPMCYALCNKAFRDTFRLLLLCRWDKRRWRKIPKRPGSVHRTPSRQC

On to `N#C/C(=C\c1c[nH]c2ccccc12)C(=O)c1ccc(O)c(O)c1`, for which the compound was classed as inactive in test [1]. Also, the Potency entry in [2], in [3] and in [4] was “inactive” throughout.

Take `CCN1/C(=C/C(C)=O)Sc2ccc(OC)cc21`: the compound was called inactive in test [1]. Also, the Potency entry in test [2], in test [3] and in [4] was “inactive” each time.

For `N.N.O=C(O)C1(C(=O)O)CCC1.[Pt]`, the result in test [1], in test [6] and in test [8] was inactive. The Potency entry in test [2], in [7], in [3] and in test [4] was “inactive” throughout. Also, the Potency in test [5] is 3.98 µM (active).

On to `N#C/C(=C\c1ccc(O)c(O)c1)C(=O)NCCCc1ccccc1`, for which the compound was called inactive in [1]. Further, the Potency entry in test [2] and in test [3] was “inactive” each time.

For `Brc1c(Br)c(Br)c2n[nH]nc2c1Br`, in test [1], the call was inactive. The Potency result in test [2], in [3] and in [4] was “inactive” each time.

For the compound `C[N+](C)(CCCCCC[N+](C)(C)CCCN1C(=O)c2cccc3cccc(c23)C1=O)CCCN1C(=O)c2cccc3cccc(c23)C1=O`, the result in [1] was inactive. The Potency entry in test [2] and in test [7] was “inactive” throughout. The Potency in test [3] and in [4] was 0.398 µM (active) each time.

As to `CN(C)c1nc(N)c(C(=O)N=C(N)N)nc1Cl`, in test [1], the result was inactive. The Potency entry in test [2], in test [7] and in test [4] was “inactive” each time.

On to `Oc1cc2c(cc1O)CN(C(=S)NCCc1ccc(Cl)cc1)CCC2`, for which the result in test [1] was inactive. Also, the Potency result in test [2], in test [3] and in test [4] was “inactive” in each case. The Potency in [5] is 5.01 µM (active) and 316 nM (active).

For `COc1ccccc1CNCCCCCCNCCCCCCCCNCCCCCCNCc1ccccc1OC`, the outcome in test [1] was inactive. For the same compound, the Potency entry in test [2] and in [9] was “inactive” each time.

For the compound `COc1ccccc1N1CCN(CCCCNS(=O)(=O)c2cccc3c(N(C)C)cccc23)CC1`, in [1], the outcome was inactive. The Potency entry in test [2] was “inactive”. For the same compound, the Potency in test [5] was 0.501 µM (active); in [3], 11.2 µM (active).

`N#C/C(=C\c1ccc(O)c(O)c1)C(=O)NCc1ccccc1`: in test [1], the result was inactive. Further, the Potency entry in [2], in test [10], in test [5] and in test [3] was “inactive” in each case.

With `CN(C)c1nc2c(Br)c(Br)c(Br)c(Br)c2[nH]1`, the call in test [1] was inactive. For the same compound, the Potency result in test [2], in [3] and in test [4] was “inactive” throughout. Moreover, the results for the Potency in test [9] and in [7] were 501 nM (active) and 1.26 µM (active), respectively.

Consider `CCCN(CC1CC1)c1nc(C)nc(Nc2c(Cl)cc(Cl)cc2Cl)c1Cl`, for which the compound was called inactive in [1]. Further, the Potency result in test [2], in [7], in test [3] and in test [4] was “inactive” throughout. Moreover, in [10], the Potency result was “inactive and 1.58 µM (active)”.

Consider `O=c1[nH]c2ccccc2n1CCCN1CCN(C(c2ccccc2)c2ccccc2)CC1`, for which the call in test [1] was inactive. The Potency in test [2] was 15.8 µM (active); in [10], 794 nM (active); in test [3], 5.01 µM (active); in test [4], 15.8 µM (active). The Potency entry in [7] is “inactive”.

`NC[C@@H]1O[C@H](C23CC4CC(CC(C4)C2)C3)Cc2c1ccc(O)c2O`: the outcome in test [1] was inactive. Moreover, the Potency entry in test [2], in [3] and in test [4] was “inactive” throughout. Besides, the Potency in test [11] is 10 µM (active).

`Cn1cc(C2=C(c3ccc(Cl)cc3Cl)C(=O)NC2=O)c2ccccc21`: the result in test [1] was inactive. The Potency entry in [2], in test [3] and in test [4] was “inactive” each time.

`O=C(Nc1cccc(C(=O)Nc2ccc(S(=O)(=O)O)c3cc(S(=O)(=O)O)cc(S(=O)(=O)O)c23)c1)Nc1cccc(C(=O)Nc2ccc(S(=O)(=O)O)c3cc(S(=O)(=O)O)cc(S(=O)(=O)O)c23)c1`: the compound was classed as inactive in [1]. Besides, the Potency result in [2], in [7] and in test [3] was “inactive” in each case. Moreover, the activation in [12] is -24.7% (inactive).
